Data from PubChem BioAssay (NCI).
This is part of a sample that, as a whole, favours compounds with a hit. Of some 83,000 tested, about 20% had one in any assay.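 Interpretation: 100, growth as untreated; towards 0, rising growth inhibition; 0, no net growth; 0 to -100, cell death. Compounds scoring below 10 were considered active.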 Calls of active or inactive are those of the source.

These molecules were tested on HCT-15 colon (assay: NCI-60 one-dose screen, 48 h (100 = growth as untreated, 0 = no growth, -100 = all killed)). Conditions: 10 µM unless noted.
With `CCCCCCCCN(CCCCCCCC)C(=O)CCl` the growth was 96.1% (inactive). With `O=C(Nc1ccc(-n2ccc3c(NC(=O)c4ccccc4)nccc32)cc1)c1ccc(N2CCOCC2)c(C(F)(F)F)c1` the growth was 20% (inactive). With `O=C1/C(=C/c2ccccc2)SC(=Nc2ccccc2)N1Nc1ccccc1` the growth was 9.11% (active). With `C[N+](C)(C)CC(=O)N/N=C\c1ccco1` the growth was 102% (inactive). In the case of `CC(C)CCSc1nc(-c2ccc(F)cc2)c(C#N)c(N2CCN(C)CC2)n1`, the growth is reported as 83.6% (inactive). In the case of `CC(=O)Oc1c(Cl)c(Cl)c(Cl)c(Cl)c1Cl`, the growth is reported as 95% (inactive). With `CN(C)c1nc(-c2cccs2)n2nc(-c3ccc(Cl)cc3)cc2n1` the growth was 92% (inactive). For `COc1nccc2c(Sc3ccccc3)nc(N)nc12`, the growth was 100% (inactive). For `c1cn2cc(-c3ccc4ncn(C5CCCCC5)c4c3)nc(-c3ccc4c(c3)ncn4C3CCCCC3)c2n1`, the growth was -11.5% (active). `CCc1onc(-c2ccc(OC)cc2)c1-c1ccccc1OCCN(CC)CC` was tested, and the growth was 98.2% (inactive). For `CCN(CCC#N)c1ccccc1`, the growth was 108% (inactive). In the case of `S=C(S)Oc1cccc2cccnc12`, the growth is reported as 105% (inactive). For `COc1ccccc1CNCCCN1C(=O)c2ccc3c4c(ccc(c24)C1=O)C(=O)N(CCCNCCCN)C3=O`, the growth was 8.83% (active). With `CC(C)c1ccc(-c2cnc3nonc3n2)cc1` the growth was 19.3% (inactive). With `CN1CCCN(CCNc2nccc(-c3c(-c4cccc(O)c4)nc4sccn34)n2)S1(=O)=O` the growth was 33.7% (inactive). In the case of `COc1ccccc1CNCCCN1C(=O)c2ccc3c4c(ccc(c24)C1=O)C(=O)N(CCCCNCCCN)C3=O`, the growth is reported as 74.6% (inactive). In the case of `CCC(=O)OCc1ccc(OC)cc1`, the growth is reported as 108% (inactive). For `COc1ccc2[nH]cc(C3(c4c[nH]c5ccc(OC)cc45)C(=O)Nc4ccc(F)cc43)c2c1`, the growth was 86.6% (inactive). For `CN1C(=O)NC(Cc2c[nH]c3c(Cl)cccc23)C1=O` (stereo unspecified), the growth was 99.5% (inactive). With `NC(N)=N/N=C/c1ccc(Cl)cc1` the growth was 70.5% (inactive). For `CC(C)(c1ccccc1)c1cc(O)c(C(C)(C)c2ccccc2)cc1O`, the growth was 21.3% (inactive). With `COc1cc(-c2nn(C(=O)NCCN3CCN(C)CC3)cc2-c2ccncc2)ccc1Cl` the growth was 88.7% (inactive). For `CCCCCCCCCCCCCCCCCC(=O)[O][Sn]([CH2]CCC)([CH2]CCC)[CH2]CCC`, the growth was -82.6% (active). With `CC(C)c1nc2ccccc2n1CC(=O)N/N=C/c1cccc(O)c1` the growth was 104% (inactive). For `O=C(Nc1ccc(Cl)cc1)c1cc(-c2ccc(Cl)cc2)c2sc(=O)[nH]c2n1`, the growth was 7.94% (active). `Oc1ccc(-c2nnc3c4[nH]ccc4ncn23)cc1` was tested, and the growth was 110% (inactive). `Cc1nc(N)nc2c1CCC(Nc1ccccc1)S2` (stereo unspecified) was tested, and the growth was 100% (inactive). With `NNC(=O)CSc1nc2scc(-c3ccccc3)c2c(=O)n1-c1ccccc1` the growth was 101% (inactive). In the case of `COC(=O)C(Br)(C(=O)OC)C(Br)C(Br)C(Br)c1ccccc1` (stereo unspecified), the growth is reported as -37.8% (active). For `COc1cnc2c(c1)C(=O)c1c-2n(CCCN2CCN(C)CC2)c(=O)c2cc(Cl)ccc12`, the growth was 41.8% (inactive). In the case of `COc1cc([N+](=O)[O-])cc(OC)c1OC`, the growth is reported as 107% (inactive). `O=c1oc2ccccc2cc1-c1cc(-c2ccc(-c3cc(-c4cc5ccccc5oc4=O)nc(-c4cc5ccccc5oc4=O)c3)cc2)cc(-c2cc3ccccc3oc2=O)n1` was tested, and the growth was 103% (inactive). In the case of `CCCCCCCOc1cccc(/C=C2\N=C3SCCCN3C2=O)c1`, the growth is reported as 87.5% (inactive). For `CN(C)c1ccc(C2(Cl)c3ccccc3N(C)c3ccccc32)cc1`, the growth was 64.5% (inactive). In the case of `O=C(Nc1cccc(-n2ccc3c(NC(=O)c4ccccc4)nccc32)c1)c1ccc(N2CCOCC2)c(C(F)(F)F)c1`, the growth is reported as 14.1% (inactive). With `Fc1ccc(-c2nc(-c3ccc(-c4nc5ccc(F)cc5[nH]4)cc3)no2)cc1` the growth was 86.1% (inactive). With `Clc1ccc(C2=NN[C@H](c3cn(-c4ccccc4)nc3-c3ccccc3)C2)cc1` the growth was 70.5% (inactive). In the case of `CNC1=C([N+](=O)[O-])C(c2ccccc2O)C(C#N)=C(c2cccs2)O1` (stereo unspecified), the growth is reported as 88.5% (inactive).

These molecules were tested on HT29 colon in the same assay as above. Conditions: 10 µM unless noted.
For `CCCCCCCCN(CCCCCCCC)C(=O)CCl`, the growth was 114% (inactive). With `O=C(Nc1ccc(-n2ccc3c(NC(=O)c4ccccc4)nccc32)cc1)c1ccc(N2CCOCC2)c(C(F)(F)F)c1` the growth was 2.44% (active). `O=C1/C(=C/c2ccccc2)SC(=Nc2ccccc2)N1Nc1ccccc1` was tested, and the growth was 5.63% (active). `C[N+](C)(C)CC(=O)N/N=C\c1ccco1` was tested, and the growth was 92.6% (inactive). In the case of `CC(C)CCSc1nc(-c2ccc(F)cc2)c(C#N)c(N2CCN(C)CC2)n1`, the growth is reported as 82.2% (inactive). `CC(=O)Oc1c(Cl)c(Cl)c(Cl)c(Cl)c1Cl` was tested, and the growth was 99.9% (inactive). For `CN(C)c1nc(-c2cccs2)n2nc(-c3ccc(Cl)cc3)cc2n1`, the growth was 33.2% (inactive). `COc1nccc2c(Sc3ccccc3)nc(N)nc12` was tested, and the growth was 108% (inactive). For `c1cn2cc(-c3ccc4ncn(C5CCCCC5)c4c3)nc(-c3ccc4c(c3)ncn4C3CCCCC3)c2n1`, the growth was -26.2% (active). In the case of `CCc1onc(-c2ccc(OC)cc2)c1-c1ccccc1OCCN(CC)CC`, the growth is reported as 60.3% (inactive). With `CCN(CCC#N)c1ccccc1` the growth was 109% (inactive). With `S=C(S)Oc1cccc2cccnc12` the growth was 98% (inactive). In the case of `COc1ccccc1CNCCCN1C(=O)c2ccc3c4c(ccc(c24)C1=O)C(=O)N(CCCNCCCN)C3=O`, the growth is reported as -31.5% (active). In the case of `CC(C)c1ccc(-c2cnc3nonc3n2)cc1`, the growth is reported as 29.8% (inactive). With `CN1CCCN(CCNc2nccc(-c3c(-c4cccc(O)c4)nc4sccn34)n2)S1(=O)=O` the growth was 38.7% (inactive). `COc1ccccc1CNCCCN1C(=O)c2ccc3c4c(ccc(c24)C1=O)C(=O)N(CCCCNCCCN)C3=O` was tested, and the growth was -20.1% (active). With `CCC(=O)OCc1ccc(OC)cc1` the growth was 102% (inactive). `COc1ccc2[nH]cc(C3(c4c[nH]c5ccc(OC)cc45)C(=O)Nc4ccc(F)cc43)c2c1` was tested, and the growth was 68% (inactive). For `CN1C(=O)NC(Cc2c[nH]c3c(Cl)cccc23)C1=O` (stereo unspecified), the growth was 110% (inactive). For `NC(N)=N/N=C/c1ccc(Cl)cc1`, the growth was 35.9% (inactive). With `CC(C)(c1ccccc1)c1cc(O)c(C(C)(C)c2ccccc2)cc1O` the growth was 15.8% (inactive). In the case of `COc1cc(-c2nn(C(=O)NCCN3CCN(C)CC3)cc2-c2ccncc2)ccc1Cl`, the growth is reported as 47% (inactive). `CCCCCCCCCCCCCCCCCC(=O)[O][Sn]([CH2]CCC)([CH2]CCC)[CH2]CCC` was tested, and the growth was -52.2% (active). In the case of `CC(C)c1nc2ccccc2n1CC(=O)N/N=C/c1cccc(O)c1`, the growth is reported as 104% (inactive). For `O=C(Nc1ccc(Cl)cc1)c1cc(-c2ccc(Cl)cc2)c2sc(=O)[nH]c2n1`, the growth was -24% (active). `Oc1ccc(-c2nnc3c4[nH]ccc4ncn23)cc1` was tested, and the growth was 98.3% (inactive). In the case of `Cc1nc(N)nc2c1CCC(Nc1ccccc1)S2` (stereo unspecified), the growth is reported as 104% (inactive). With `NNC(=O)CSc1nc2scc(-c3ccccc3)c2c(=O)n1-c1ccccc1` the growth was 121% (inactive). With `COC(=O)C(Br)(C(=O)OC)C(Br)C(Br)C(Br)c1ccccc1` (stereo unspecified) the growth was 32.3% (inactive). With `COc1cnc2c(c1)C(=O)c1c-2n(CCCN2CCN(C)CC2)c(=O)c2cc(Cl)ccc12` the growth was -60.6% (active). In the case of `COc1cc([N+](=O)[O-])cc(OC)c1OC`, the growth is reported as 96% (inactive). With `O=c1oc2ccccc2cc1-c1cc(-c2ccc(-c3cc(-c4cc5ccccc5oc4=O)nc(-c4cc5ccccc5oc4=O)c3)cc2)cc(-c2cc3ccccc3oc2=O)n1` the growth was 108% (inactive). With `CCCCCCCOc1cccc(/C=C2\N=C3SCCCN3C2=O)c1` the growth was 88.9% (inactive). With `CN(C)c1ccc(C2(Cl)c3ccccc3N(C)c3ccccc32)cc1` the growth was 12.1% (inactive). With `O=C(Nc1cccc(-n2ccc3c(NC(=O)c4ccccc4)nccc32)c1)c1ccc(N2CCOCC2)c(C(F)(F)F)c1` the growth was 2.15% (active). For `Fc1ccc(-c2nc(-c3ccc(-c4nc5ccc(F)cc5[nH]4)cc3)no2)cc1`, the growth was 84.7% (inactive). `Clc1ccc(C2=NN[C@H](c3cn(-c4ccccc4)nc3-c3ccccc3)C2)cc1` was tested, and the growth was 69.5% (inactive). `CNC1=C([N+](=O)[O-])C(c2ccccc2O)C(C#N)=C(c2cccs2)O1` (stereo unspecified) was tested, and the growth was 105% (inactive).
